This note sets out measurements from PubChem BioAssay AID488954 (The Scripps Research Institute Molecular Screening Center, 2010).

Each structure is given as a SMILES string. The list shows a part of the results. Values without a mark were called inactive.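 The calls were made as follows: active = mean activation above a set limit carried over from the earlier primary screen (cut at about 22% in these data); inactive = the rest.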

Sequence of Caspase-3 (Homo sapiens) (P42574 whole entry D9A/D28A/D175A): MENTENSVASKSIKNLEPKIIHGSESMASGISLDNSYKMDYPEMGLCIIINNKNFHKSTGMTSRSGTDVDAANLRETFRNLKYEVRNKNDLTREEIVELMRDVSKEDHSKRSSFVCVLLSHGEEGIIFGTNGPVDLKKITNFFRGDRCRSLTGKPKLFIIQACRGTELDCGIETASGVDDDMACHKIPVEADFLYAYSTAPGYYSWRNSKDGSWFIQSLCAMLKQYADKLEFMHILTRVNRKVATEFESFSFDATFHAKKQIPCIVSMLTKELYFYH

This assay has as its target Caspase-3 (Homo sapiens) (UniProt P42574). Briefly: activators of human procaspase-3 D3A mutant, confirmation, biochemical, absorbance, PC-3 D3A mutant, triplicate (AID 488954). As to conditions: recombinant PC-3 D3A, Ac-DEVD-pNA absorbance 405 nm; at 8.5 µM; hits give high values; 100% is higher-enzyme control.
Turning to `COc1ccccc1NS(=O)(=O)c1ccc(C(=O)N2CCN(c3ccccc3O)CC2)cc1`, the activation was 5.8%.
The result for `COc1ccc(-c2sc3ccc(OC)cc3c2C#Cc2ccccn2)cc1` reads 14.4%.
As to `COc1ccc2nc(Nc3nc4ccc(NC(C)=O)cc4s3)sc2c1`, the activation is -1.02%.
The result for `Cc1nn(C)cc1CNC(=O)Nc1ccc(Cl)cc1` reads 3.2%; that for `Oc1ccccc1C1=NN(c2ccccc2)C(c2ccccc2)C1` (stereo unspecified), -13.4%.
For the compound `COc1ccc(CCNC(=O)COC(=O)c2ccc[nH]c2=O)cc1`, the activation is 5.06%.
For the compound `O=C(CCNS(=O)(=O)c1ccccc1C(F)(F)F)NCc1ccc2c(c1)OCO2`, the activation was 5.75%.
Turning to `CCOc1ccc2nc(NCCNS(=O)(=O)c3ccccc3)c(C#N)cc2c1`, the activation is -14.1%.
Then `COC(=O)Cc1cc(=O)oc2c(C)c(O)ccc12`, with -12.9%; and `COC(=O)c1cnc(Nc2cc(C)ccc2OC)c2ccccc12`, with -14.1%; and `CN1CCN(CCCNC(=O)c2ccc(/C=C3\Oc4ccccc4N(Cc4ccc(Cl)cc4)C3=O)cc2)CC1`, with -14.8%.
